The record followed here is PubChem BioAssay (NCATS).

Several values for one entry are separate records, joined by “and”; a condition that tells them apart may be missing. Equal entries are not always repeated. Inconclusive results are not listed. Unmarked numbers belong to inactive results. Activity calls are given as the source filed them. The call rests on the fitted dose curve; in most records, active means well fitted curve in the direction sought with a large enough effect; inconclusive means small, poorly fitted or top-dose-only effect, or another doubt; inactive means no such curve, though single readings can be large; an effect the other way counts as inactive or inconclusive.

For assay [1], the target named is Cellular tumor antigen p53 (Homo sapiens) (UniProt P04637). Briefly: Primary qHTS for small molecule compounds that upregulate eGFP-tagged delta133p53alpha (in N-terminal) cells. (AID 2060322). Further: nearly all actives have a fitted effect of over 75% in size. Further: potency means the concentration at half of the fitted maximal effect.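 On activation: series mostly up to about 56 µM; 0% = DMSO vehicle and 100% = reference activator.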 To be noted: NCI-H358 eGFP-delta133p53alpha fluorescence, 24 h; activation: hits give high values. The method in brief:
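NCI-H358 cells pre-induced 24 h with 10 ng/ml doxycycline to express N-terminal eGFP-delta133p53alpha, then dosed 24 h at 37C without doxycycline; fixed, Hoechst-stained, GFP intensity by laser scanning cytometry, normalized to DMSO (0%) and 57.5 uM 5-azacytidine (100%).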
In general terms: In qHTS, concentration-response curves come from the screen itself.

Assay [2] concerns the target Aldehyde dehydrogenase, mitochondrial (Homo sapiens) (UniProt P05091). Kind of assay: qHTS for Inhibitors of the Aldehyde Dehydrogenase Family (ALDH2) Primary screen (AID 2061308).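 Further: plate controls were vehicle for no effect and reference inhibitor for full effect; nearly all actives have a fitted effect of over 55% in size.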
Assay [3] addresses Retinaldehyde dehydrogenase 3 (Homo sapiens) (UniProt P47895). Briefly: qHTS for Inhibitors of the Aldehyde Dehydrogenase Family (ALDH1A3) Primary screen (AID 2061315).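 Further: plate controls were DMSO vehicle for no effect and reference inhibitor for full effect.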
Assay [4] in a line: BET inhibitor-based combinations targeting novel dependencies in MECOM-rearranged (r) AML: SET-2 cell line (AID 2202231). Further: nearly all actives have a fitted effect of over 35% in size. Further: potency means the concentration at half of the fitted maximal effect.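 On viability: plate controls were DMSO treated cells for no effect and wells without cells for full effect.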 The note with it: SET-2 AML cells viability, CellTiter-Glo luminescence, 48 h; viability: hits give low values, concentration not given here. A digest of the protocol:
(§1)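 AML cell lines seeded at 500 cells/well, treated with 11-point dose curves for 48 h. Viability by CellTiter-Glo luminescence, normalised to DMSO and empty wells; activity expressed as AUC and per-cell-line Z-transformed AUC.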
(In general: ATP-based viability assays read luminescence as a measure of living cells.)

Assay [5] is described as follows: BET inhibitor-based combinations targeting novel dependencies in MECOM-rearranged (r) AML: OCI-AML3 cell line (AID 2202232). Further: nearly all actives have a fitted effect of over 35% in size. Further: potency means the concentration at half of the fitted maximal effect. The note with it: Potency: OCI-AML3 viability. The method in brief:
as §1

The nature of assay [6]: BET inhibitor-based combinations targeting novel dependencies in MECOM-rearranged (r) AML: HNT-34 cell line (AID 2202234). Further: nearly all actives have a fitted effect of over 35% in size. Further: potency means the concentration at half of the fitted maximal effect. A digest of the protocol: (§2)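 Cells at 500/well were exposed for 48 hr to MIPE v5.0 drugs as 11-point dose curves. Viability was read by CellTiter-Glo luminescence and normalized to DMSO and empty-well controls. Activity was expressed as AUC and per-cell-line Z-AUC.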

Assay [7] can be described thus: BET inhibitor-based combinations targeting novel dependencies in MECOM-rearranged (r) AML: UCSD-AML1 cell line (AID 2202235). Further: nearly all actives have a fitted effect of over 40% in size. Further: potency means the concentration at half of the fitted maximal effect. The method in brief: as §2
Assay [8] in a line: BET inhibitor-based combinations targeting novel dependencies in MECOM-rearranged (r) AML: AML-194 cell line (AID 2202237; further: nearly all actives have a fitted effect of over 40% in size; further: potency means the concentration at half of the fitted maximal effect). The method in brief: as §1
Assay [9] is described as follows: BET inhibitor-based combinations targeting novel dependencies in MECOM-rearranged (r) AML: MV-4-11 cell line (AID 2202233). Further: nearly all actives have a fitted effect of over 45% in size. Further: potency means the concentration at half of the fitted maximal effect. A digest of the protocol:
as §2

Assay [10] in a line: BET inhibitor-based combinations targeting novel dependencies in MECOM-rearranged (r) AML: AML-191 cell line (AID 2202236; further: nearly all actives have a fitted effect of over 35% in size; further: potency means the concentration at half of the fitted maximal effect). A digest of the protocol:
as §1

Chain of Cellular tumor antigen p53 (Homo sapiens) (P04637 whole entry, looked up): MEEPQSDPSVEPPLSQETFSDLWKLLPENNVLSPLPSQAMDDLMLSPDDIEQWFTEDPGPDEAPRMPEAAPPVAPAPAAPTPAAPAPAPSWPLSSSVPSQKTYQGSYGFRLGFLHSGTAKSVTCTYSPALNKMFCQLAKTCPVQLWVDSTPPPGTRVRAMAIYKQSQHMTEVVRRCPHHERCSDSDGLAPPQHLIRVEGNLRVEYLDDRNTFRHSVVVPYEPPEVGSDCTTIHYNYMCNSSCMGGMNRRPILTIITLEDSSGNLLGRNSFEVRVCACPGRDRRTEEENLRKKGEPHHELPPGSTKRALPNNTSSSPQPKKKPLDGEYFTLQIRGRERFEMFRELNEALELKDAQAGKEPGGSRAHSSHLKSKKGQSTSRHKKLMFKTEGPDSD

Take `CCCS(=O)(=O)Nc1ccc(F)c(C(=O)c2c[nH]c3ncc(Cl)cc23)c1F`: the activation in assay [1] was 27.8% and 12.5%. Further, the Potency result in assay [2], in assay [3], in [5], in [7] and in [8] was “inactive” throughout. Besides, the Potency in assay [4] was 16.6 µM (active); in [6], 11.8 µM (active).
For `Cc1ccc2c(c1)C(=O)[C@]1(O)CCN(c3ccccc3)C1=N2`, the activation in assay [1] is -1.14% and -10.7%. Besides, the Potency entry in assay [2], in [3] and in assay [7] was “inactive” each time. Besides, the viability in [4] is 110%. Further, the Potency in assay [5] is 18.6 µM (active); in [9] it was 23.5 µM (active); in [8] it was 16.6 µM (active).
For `O=C(Cc1ccc(-c2ccc(OCCN3CCOCC3)cc2)cn1)NCc1ccccc1`, the activation in assay [1] was 20.5%. The Potency result in assay [2] and in assay [3] was “inactive” each time. Further, the Potency in assay [4] is 0.166 µM (active); in [5] it was 0.105 µM (active); in assay [9], 0.118 µM (active); in [7] it was 0.118 µM (active); in [10] it was 0.0934 µM (active); in [8] it was 0.0934 µM (active).
On to `COc1cccc2c1c(O)c(C(=O)N(C)c1ccc(C(F)(F)F)cc1)c(=O)n2C`, for which the activation in [1] is 10.1%. Besides, the Potency result in assay [2], in assay [3], in assay [5], in assay [9], in [7] and in assay [10] was “inactive” in each case. In addition, in assay [8], the Potency result is “inactive”. In addition, the viability in [4] is 40.7%.
Take `CC(=O)Nc1ccc(C(=O)Nc2ccccc2N)cc1`: in assay [1], the activation was 3% and -4.47%. Further, the Potency entry in assay [2] and in assay [3] was “inactive” each time. Further, the Potency was 7.42 µM (active) in assay [4]; 16.6 µM (active) in assay [5]; 5.9 µM (active) in assay [9]; 10.5 µM (active) in assay [7]; 18.6 µM (active) in assay [10]; 18.6 µM (active) in assay [8].
As for `CC1(C)CCC(CN2CCN(c3ccc(C(=O)NS(=O)(=O)c4ccc(NCC5CCOCC5)c([N+](=O)[O-])c4)c(Oc4cnc5[nH]ccc5c4)c3)CC2)=C(c2ccc(Cl)cc2)C1`, the activation in [1] is -10.9%. The Potency result in assay [2] and in [3] was “inactive” each time. The viability in assay [4] was 114%. Moreover, the Potency in assay [5] is 3.72 µM (active); in [9] it was 0.118 µM (active); in assay [10] it was 18.6 µM (active); in assay [8], 4.68 µM (active).
As for `CCn1c(-c2nonc2N)nc2cncc(CNC3CCNCC3)c21`, in assay [1], the activation is -16.3% and 6.25%. Besides, the Potency result in assay [2] and in assay [3] was “inactive” throughout. Also, the viability in assay [4] is 103%. The Potency in assay [5] was 1.66 µM (active); in assay [9] it was 2.63 µM (active); in assay [7], 5.9 µM (active); in assay [10], 1.86 µM (active); in [8], 4.68 µM (active).
On to `O=C(O)CCCCCC(=O)NN=C1CCCC1`, for which the activation in assay [1] is -11%. Also, the Potency result in assay [2], in assay [3], in assay [5], in [9], in assay [7] and in assay [10] was “inactive” in each case. Moreover, the Potency entry in assay [8] was “inactive”. Moreover, the viability in [4] was 108%.
As to `CCS(=O)(=O)N1CCC([C@@H](C)n2c(C)c(C(=O)NCc3c(OC)cc(C)[nH]c3=O)c3ccccc32)CC1`, the activation in assay [1] is 7.16%. Moreover, the Potency entry in [2], in [3], in assay [6], in assay [7], in [10] and in [8] was “inactive” throughout. Besides, the viability in assay [4] was 115%. Moreover, the Potency in [5] is 5.9 µM (active).
Consider `COc1cc(C(=O)N2CCC(N3CCN(C)CC3)CC2)ccc1Nc1ncc2c(n1)N(C)c1ccccc1C(=O)N2C`, for which, in [1], the activation is -6.3% and 0.893%. The Potency entry in assay [2] and in assay [3] was “inactive” each time. The Potency was 6.61 µM (active) in assay [4]; 2.35 µM (active) in assay [5]; 1.48 µM (active) in assay [9]; 4.68 µM (active) in [7]; 16.6 µM (active) in [8].
Regarding `CCC(C)n1ncn(-c2ccc(N3CCN(c4ccc(OC[C@H]5CO[C@](Cn6cncn6)(c6ccc(Cl)cc6Cl)O5)cc4)CC3)cc2)c1=O` (stereo not given in full), in assay [1], the activation is 10% and -7.18% and -11.6%. In addition, the Potency result in assay [2], in [3], in assay [6], in assay [7] and in assay [8] was “inactive” throughout. The viability in assay [4] is 101%. The Potency in assay [5] was 6.45 µM (active); in [10], 7.23 µM (active).
Regarding `CCN1CCN(Cc2ccc(Nc3ncc(F)c(-c4cc(F)c5nc(C)n(C(C)C)c5c4)n3)nc2)CC1`, the Potency in assay [1] is 12 µM (active); in [4], 5.9 µM (active); in assay [5], 23.5 µM (active); in assay [6], 5.9 µM (active); in assay [10], 2.95 µM (active); in assay [8], 2.09 µM (active). In addition, the Potency entry in assay [2] and in assay [3] was “inactive” throughout.
As to `NCCOc1cc(C(=O)Nc2cc(OCCN)c3ccccc3n2)nc(C(=O)Nc2cc(OCCN)c3ccccc3n2)c1`, the Potency in assay [1] is 0.193 µM (active); in assay [9], 16.6 µM (active). Also, the Potency result in assay [2], in [3], in assay [5] and in assay [10] was “inactive” in each case. For the same molecule, in assay [4], the viability is 78%.
Take `COc1ccc(C2(C#N)CCC(C(=O)O)CC2)cc1OC1CCCC1` (stereo not given): the activation in assay [1] is -6.96% and -15.7%. Also, the Potency entry in [2], in [3], in [5], in [6], in assay [7] and in assay [10] was “inactive” throughout. Also, the Potency entry in [8] is “inactive”. Besides, in assay [4], the viability is 119%.
Regarding `CCc1c2c(nc3ccc(O)cc13)-c1cc3c(c(=O)n1C2)COC(=O)[C@]3(O)CC`, the Potency in assay [1] is 1.51 µM (active); in assay [4], 0.0166 µM (active); in assay [5] it was 0.0093 µM (active); in assay [9], 0.0093 µM (active); in assay [7], 0.0083 µM (active); in [10], 0.0093 µM (active). Also, the Potency in [8] is 0.0118 µM (active). In addition, the Potency result in assay [2] and in [3] was “inactive” throughout.
Consider `CCOC(=O)c1ccnc(CNCC(=O)N(CC)CCN(C)C)c1`, for which, in assay [1], the activation is 8.33%. The Potency result in assay [2], in assay [3], in assay [5], in [9], in assay [7] and in [10] was “inactive” each time. The Potency result in assay [8] is “inactive”. Besides, the viability in assay [4] was 104%.
Regarding `CC(C)c1nn(-c2c(Cl)cccc2Cl)c2nc(Cc3ccc(OCCO)cc3)[nH]c(=O)c12`, the Potency is 68.5 nM (active) and 60.1 nM (active) in assay [1]; 0.0417 µM (active) in [4]; 0.0742 µM (active) in assay [5]; 0.0417 µM (active) in assay [9]; 0.0295 µM (active) in [10]; 0.0468 µM (active) in assay [8]. Also, the Potency result in assay [2] and in assay [3] was “inactive” each time.

One may read the viability as a read-out of living cells in per cent, often relative to untreated cells.
